# Results published in ChEMBL document CHEMBL2218924, “A broad activity screen in support of a chemogenomic map for kinase signalling research and drug discovery” (Biochem J, 2013).
# Legend:
# [1] = target: Protein kinase C eta type (Homo sapiens) (UniProt P24723); settings: at 1 µM
# [2] = target: Protein kinase C eta type (Homo sapiens) (UniProt P24723); settings: at 10 µM
# [3] = target: Protein kinase C theta type (Homo sapiens) (UniProt Q04759); settings: at 1 µM
# [4] = target: Protein kinase C theta type (Homo sapiens) (UniProt Q04759); settings: at 10 µM
# [5] = target: T1, Protein kinase C iota type (Homo sapiens) (UniProt P41743); settings: at 1 µM
# T1 sequence (whole entry): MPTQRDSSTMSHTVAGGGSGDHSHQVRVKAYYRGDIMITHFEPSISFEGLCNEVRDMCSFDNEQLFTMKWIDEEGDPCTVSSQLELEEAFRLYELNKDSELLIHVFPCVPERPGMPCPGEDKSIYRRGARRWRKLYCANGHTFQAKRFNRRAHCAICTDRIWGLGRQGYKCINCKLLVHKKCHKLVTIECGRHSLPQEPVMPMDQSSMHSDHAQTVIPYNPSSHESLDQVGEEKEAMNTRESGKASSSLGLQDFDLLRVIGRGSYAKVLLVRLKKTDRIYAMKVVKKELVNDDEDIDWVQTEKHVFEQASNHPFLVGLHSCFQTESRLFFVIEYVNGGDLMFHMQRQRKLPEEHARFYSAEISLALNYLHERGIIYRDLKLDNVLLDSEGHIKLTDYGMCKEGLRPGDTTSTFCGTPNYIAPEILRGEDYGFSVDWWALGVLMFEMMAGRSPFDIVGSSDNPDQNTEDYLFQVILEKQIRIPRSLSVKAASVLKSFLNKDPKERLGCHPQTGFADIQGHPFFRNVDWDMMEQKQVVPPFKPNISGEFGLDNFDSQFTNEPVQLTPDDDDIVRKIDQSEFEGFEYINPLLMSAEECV
# [6] = target: T1, Protein kinase C iota type (Homo sapiens); settings: at 10 µM
# [7] = target: T2, Serine/threonine-protein kinase D1 (Homo sapiens) (UniProt Q15139); settings: at 1 µM
# T2 sequence (whole entry): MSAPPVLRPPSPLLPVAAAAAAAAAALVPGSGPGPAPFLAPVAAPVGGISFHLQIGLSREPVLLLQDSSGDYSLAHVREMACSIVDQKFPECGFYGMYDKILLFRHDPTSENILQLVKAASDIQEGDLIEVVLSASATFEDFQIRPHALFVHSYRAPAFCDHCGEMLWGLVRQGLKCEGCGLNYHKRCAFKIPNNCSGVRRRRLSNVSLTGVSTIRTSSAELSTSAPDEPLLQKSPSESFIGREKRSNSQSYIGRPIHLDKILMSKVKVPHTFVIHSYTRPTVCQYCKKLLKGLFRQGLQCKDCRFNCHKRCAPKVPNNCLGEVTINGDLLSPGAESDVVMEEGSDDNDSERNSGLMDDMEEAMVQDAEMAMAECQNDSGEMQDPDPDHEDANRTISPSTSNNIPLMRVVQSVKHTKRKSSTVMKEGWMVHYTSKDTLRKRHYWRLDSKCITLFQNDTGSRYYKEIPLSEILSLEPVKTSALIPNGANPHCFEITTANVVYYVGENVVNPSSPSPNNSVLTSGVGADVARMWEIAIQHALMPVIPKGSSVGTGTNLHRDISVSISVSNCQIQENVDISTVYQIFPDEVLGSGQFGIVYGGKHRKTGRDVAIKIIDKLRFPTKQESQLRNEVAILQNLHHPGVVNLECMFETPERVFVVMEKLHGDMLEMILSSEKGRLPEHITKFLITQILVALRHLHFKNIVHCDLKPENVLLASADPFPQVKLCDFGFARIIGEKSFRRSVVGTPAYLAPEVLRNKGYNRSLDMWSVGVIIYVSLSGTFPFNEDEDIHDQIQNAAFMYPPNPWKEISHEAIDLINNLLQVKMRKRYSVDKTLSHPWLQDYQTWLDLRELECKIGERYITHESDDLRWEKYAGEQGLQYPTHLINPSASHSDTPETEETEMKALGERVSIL
# [8] = target: T2, Serine/threonine-protein kinase D1 (Homo sapiens); settings: at 10 µM
# [9] = target: T3, Serine/threonine-protein kinase D2 (Homo sapiens) (UniProt Q9BZL6); settings: at 1 µM
# T3 sequence (whole entry): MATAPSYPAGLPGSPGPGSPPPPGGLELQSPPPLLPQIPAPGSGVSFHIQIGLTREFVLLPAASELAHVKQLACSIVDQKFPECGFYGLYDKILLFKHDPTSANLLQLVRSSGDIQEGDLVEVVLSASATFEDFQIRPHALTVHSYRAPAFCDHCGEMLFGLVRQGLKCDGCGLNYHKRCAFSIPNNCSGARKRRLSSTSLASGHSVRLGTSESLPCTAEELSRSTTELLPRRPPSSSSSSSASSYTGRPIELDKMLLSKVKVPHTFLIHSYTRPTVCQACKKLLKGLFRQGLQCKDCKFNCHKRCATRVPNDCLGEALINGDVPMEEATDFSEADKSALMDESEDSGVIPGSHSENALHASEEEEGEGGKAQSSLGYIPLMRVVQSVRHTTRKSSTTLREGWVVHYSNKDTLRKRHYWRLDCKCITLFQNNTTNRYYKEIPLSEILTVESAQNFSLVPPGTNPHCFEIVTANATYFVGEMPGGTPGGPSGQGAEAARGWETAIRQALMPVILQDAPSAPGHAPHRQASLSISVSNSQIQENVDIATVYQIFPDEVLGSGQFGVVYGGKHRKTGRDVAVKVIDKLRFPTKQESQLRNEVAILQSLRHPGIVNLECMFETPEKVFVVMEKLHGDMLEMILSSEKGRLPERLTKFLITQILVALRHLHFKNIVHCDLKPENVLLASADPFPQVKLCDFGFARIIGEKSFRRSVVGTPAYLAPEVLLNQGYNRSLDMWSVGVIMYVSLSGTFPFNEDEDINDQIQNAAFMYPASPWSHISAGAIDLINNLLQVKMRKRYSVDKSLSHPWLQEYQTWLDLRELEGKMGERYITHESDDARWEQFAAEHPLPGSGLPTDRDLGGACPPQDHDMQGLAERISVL
# [10] = target: T3, Serine/threonine-protein kinase D2 (Homo sapiens); settings: at 10 µM
# [11] = target: T4, cGMP-dependent protein kinase 1 (Homo sapiens) (UniProt Q13976); settings: at 1 µM
# T4 sequence (whole entry): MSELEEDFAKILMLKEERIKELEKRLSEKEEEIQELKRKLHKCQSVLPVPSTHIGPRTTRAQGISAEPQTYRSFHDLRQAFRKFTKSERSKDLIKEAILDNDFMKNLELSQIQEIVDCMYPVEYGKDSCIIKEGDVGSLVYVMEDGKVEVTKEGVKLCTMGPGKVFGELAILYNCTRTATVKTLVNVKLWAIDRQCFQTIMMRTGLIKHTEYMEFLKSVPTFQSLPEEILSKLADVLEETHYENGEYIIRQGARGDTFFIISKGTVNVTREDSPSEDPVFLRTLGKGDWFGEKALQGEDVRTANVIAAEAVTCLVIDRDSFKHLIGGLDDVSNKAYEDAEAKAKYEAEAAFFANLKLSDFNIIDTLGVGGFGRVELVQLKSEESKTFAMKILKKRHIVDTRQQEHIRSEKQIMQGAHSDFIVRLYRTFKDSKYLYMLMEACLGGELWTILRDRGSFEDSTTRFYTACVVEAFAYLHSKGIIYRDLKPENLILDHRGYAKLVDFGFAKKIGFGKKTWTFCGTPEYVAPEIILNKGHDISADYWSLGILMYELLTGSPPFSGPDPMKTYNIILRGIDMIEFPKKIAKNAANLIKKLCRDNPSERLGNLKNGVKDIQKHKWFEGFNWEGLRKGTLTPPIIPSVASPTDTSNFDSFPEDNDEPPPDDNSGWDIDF
# [12] = target: T4, cGMP-dependent protein kinase 1 (Homo sapiens); settings: at 10 µM
# [13] = target: T4, cGMP-dependent protein kinase 1 (Homo sapiens); settings: at 1 µM; remark: listed apart in the source
# [14] = target: T4, cGMP-dependent protein kinase 1 (Homo sapiens); settings: at 10 µM; remark: listed apart in the source
# [15] = target: T5, MAP kinase-activated protein kinase 5 (Homo sapiens) (UniProt Q8IW41); settings: at 1 µM
# T5 sequence (whole entry): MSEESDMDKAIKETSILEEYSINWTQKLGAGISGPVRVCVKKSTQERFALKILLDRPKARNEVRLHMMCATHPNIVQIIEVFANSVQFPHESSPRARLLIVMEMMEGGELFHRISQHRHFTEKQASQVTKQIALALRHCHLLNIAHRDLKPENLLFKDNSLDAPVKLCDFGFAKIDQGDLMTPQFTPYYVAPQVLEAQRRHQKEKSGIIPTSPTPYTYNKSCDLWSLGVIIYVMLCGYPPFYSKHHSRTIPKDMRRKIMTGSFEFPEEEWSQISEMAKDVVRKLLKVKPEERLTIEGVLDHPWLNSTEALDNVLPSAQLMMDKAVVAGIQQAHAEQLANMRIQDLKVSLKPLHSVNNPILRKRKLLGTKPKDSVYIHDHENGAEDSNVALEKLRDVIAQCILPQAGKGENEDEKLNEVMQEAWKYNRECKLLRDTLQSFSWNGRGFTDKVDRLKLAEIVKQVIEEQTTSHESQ
# [16] = target: T5, MAP kinase-activated protein kinase 5 (Homo sapiens); settings: at 10 µM
# [17] = target: Serine/threonine-protein kinase N2 (Homo sapiens) (UniProt Q16513); settings: at 1 µM
# [18] = target: Serine/threonine-protein kinase N2 (Homo sapiens) (UniProt Q16513); settings: at 10 µM
# [19] = target: Tyrosine-protein kinase FRK (Homo sapiens) (UniProt P42685); settings: at 1 µM
# [20] = target: Tyrosine-protein kinase FRK (Homo sapiens) (UniProt P42685); settings: at 10 µM
# Chain of Protein kinase C theta type (Homo sapiens) (Q04759 whole entry, looked up): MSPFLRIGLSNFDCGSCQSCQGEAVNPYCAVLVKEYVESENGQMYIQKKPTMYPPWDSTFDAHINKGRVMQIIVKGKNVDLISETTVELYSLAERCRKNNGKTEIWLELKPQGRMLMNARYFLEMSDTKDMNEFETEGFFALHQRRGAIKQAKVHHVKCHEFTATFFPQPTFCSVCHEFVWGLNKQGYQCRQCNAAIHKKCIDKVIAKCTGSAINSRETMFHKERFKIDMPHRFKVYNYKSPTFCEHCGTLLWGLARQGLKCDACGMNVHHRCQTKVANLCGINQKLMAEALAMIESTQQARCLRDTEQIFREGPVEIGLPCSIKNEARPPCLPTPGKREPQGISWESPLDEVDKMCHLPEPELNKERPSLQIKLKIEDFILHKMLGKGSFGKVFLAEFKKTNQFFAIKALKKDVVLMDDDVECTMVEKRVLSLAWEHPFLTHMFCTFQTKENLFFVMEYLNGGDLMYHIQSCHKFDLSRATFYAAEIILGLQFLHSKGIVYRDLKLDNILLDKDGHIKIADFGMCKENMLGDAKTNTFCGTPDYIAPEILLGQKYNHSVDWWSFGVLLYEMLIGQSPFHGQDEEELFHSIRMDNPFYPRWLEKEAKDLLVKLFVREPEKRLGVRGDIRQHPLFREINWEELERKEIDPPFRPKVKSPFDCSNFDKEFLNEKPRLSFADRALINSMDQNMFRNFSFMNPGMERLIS
# Chain of Protein kinase C eta type (Homo sapiens) (P24723 whole entry): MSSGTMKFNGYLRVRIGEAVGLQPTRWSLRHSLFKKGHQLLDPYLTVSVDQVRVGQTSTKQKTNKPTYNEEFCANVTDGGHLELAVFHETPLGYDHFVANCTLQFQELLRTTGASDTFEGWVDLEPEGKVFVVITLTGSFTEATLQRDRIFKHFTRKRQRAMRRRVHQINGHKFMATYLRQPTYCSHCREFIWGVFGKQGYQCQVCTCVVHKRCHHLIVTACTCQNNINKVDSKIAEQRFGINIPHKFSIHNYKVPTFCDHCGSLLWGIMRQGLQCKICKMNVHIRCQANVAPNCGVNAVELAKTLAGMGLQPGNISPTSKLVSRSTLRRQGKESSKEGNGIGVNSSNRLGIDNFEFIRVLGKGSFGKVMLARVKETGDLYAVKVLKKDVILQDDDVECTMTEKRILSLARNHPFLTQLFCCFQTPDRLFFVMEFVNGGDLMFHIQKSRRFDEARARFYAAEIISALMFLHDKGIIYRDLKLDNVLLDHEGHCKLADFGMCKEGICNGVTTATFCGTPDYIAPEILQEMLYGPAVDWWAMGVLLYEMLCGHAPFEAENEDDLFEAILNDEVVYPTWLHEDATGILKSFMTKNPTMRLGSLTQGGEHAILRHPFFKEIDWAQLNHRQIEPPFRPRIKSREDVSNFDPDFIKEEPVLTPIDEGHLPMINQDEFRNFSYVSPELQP
# Chain of Tyrosine-protein kinase FRK (Homo sapiens) (P42685 whole entry): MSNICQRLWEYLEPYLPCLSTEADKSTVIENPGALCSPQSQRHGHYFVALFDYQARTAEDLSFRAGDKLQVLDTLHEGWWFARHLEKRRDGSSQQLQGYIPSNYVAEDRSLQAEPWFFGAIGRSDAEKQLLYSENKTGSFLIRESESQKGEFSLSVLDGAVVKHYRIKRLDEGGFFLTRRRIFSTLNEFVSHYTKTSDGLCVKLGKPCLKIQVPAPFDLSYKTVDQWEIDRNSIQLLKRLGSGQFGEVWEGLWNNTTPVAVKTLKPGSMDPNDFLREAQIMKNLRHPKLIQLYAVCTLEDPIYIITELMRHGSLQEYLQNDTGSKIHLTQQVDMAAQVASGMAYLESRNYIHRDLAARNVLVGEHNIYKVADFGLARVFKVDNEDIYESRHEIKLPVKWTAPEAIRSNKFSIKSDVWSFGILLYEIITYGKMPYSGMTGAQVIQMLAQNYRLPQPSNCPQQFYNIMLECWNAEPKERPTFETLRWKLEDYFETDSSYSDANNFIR
# Chain of Serine/threonine-protein kinase N2 (Homo sapiens) (Q16513 whole entry, looked up): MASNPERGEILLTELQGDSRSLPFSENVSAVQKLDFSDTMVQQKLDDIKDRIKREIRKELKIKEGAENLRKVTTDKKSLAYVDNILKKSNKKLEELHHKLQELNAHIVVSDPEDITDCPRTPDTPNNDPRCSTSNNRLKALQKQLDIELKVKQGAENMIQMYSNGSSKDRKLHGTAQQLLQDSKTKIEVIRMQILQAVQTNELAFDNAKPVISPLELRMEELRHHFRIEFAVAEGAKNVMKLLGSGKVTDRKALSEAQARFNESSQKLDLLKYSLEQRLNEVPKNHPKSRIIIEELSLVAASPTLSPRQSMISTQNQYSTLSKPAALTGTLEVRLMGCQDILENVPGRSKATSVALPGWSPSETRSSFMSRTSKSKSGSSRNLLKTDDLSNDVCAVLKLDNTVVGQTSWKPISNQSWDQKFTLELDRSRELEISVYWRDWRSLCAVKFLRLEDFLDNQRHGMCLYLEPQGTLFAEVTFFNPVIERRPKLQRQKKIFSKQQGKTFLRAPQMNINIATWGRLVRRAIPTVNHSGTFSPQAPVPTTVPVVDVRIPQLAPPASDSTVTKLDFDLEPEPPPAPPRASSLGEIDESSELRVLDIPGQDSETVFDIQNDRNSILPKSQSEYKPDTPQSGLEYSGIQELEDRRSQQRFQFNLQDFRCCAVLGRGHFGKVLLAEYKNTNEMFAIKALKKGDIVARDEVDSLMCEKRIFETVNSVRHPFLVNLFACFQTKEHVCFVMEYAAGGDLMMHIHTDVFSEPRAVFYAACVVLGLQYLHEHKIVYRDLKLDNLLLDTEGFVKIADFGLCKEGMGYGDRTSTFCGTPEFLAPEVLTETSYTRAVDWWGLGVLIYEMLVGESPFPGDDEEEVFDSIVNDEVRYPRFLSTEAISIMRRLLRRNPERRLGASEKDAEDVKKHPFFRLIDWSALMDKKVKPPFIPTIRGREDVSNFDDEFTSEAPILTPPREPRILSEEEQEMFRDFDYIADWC
SMILES,residual activity [1],residual activity [2],residual activity [3],residual activity [4],residual activity [5],residual activity [6],residual activity [7],residual activity [8],residual activity [9],residual activity [10],residual activity [11],residual activity [12],residual activity [13],residual activity [14],residual activity [15],residual activity [16],residual activity [17],residual activity [18],residual activity [19],residual activity [20]
O=C(O)c1ccc2c3c1cccc3c(=O)n1c3ccccc3nc21,76%,84%,109%,107%,105% (inactive),92%,110%,57%,101%,84%,95%,97%,98%,83%,81%,62%,96%,86%,95%,90%
COc1cccc(-c2cc(=O)c3ccccc3o2)c1N,101%,94%,92%,97%,114% (inactive),108%,85%,95%,110%,97%,95%,89%,114%,102%,125%,108%,94%,90%,93%,86%
Cn1nc2c3c(cccc31)C(=O)c1ccccc1-2,88%,89%,97%,86%,105% (inactive),105%,61%,54%,108%,92%,86%,95%,100%,6%,76%,44%,95%,77%,87%,64%
O=C(Nc1cccc(Nc2nccc(Nc3cccc(C(F)(F)F)c3)n2)c1)C1CC1,107%,84%,102%,82%,84% (inactive),77%,101%,125%,99%,96%,100%,101%,90%,66%,128%,65%,106%,96%,53%,11%
CC#CC(=O)Nc1cc2c(Nc3ccc(F)c(Cl)c3)ncnc2cn1,90%,84%,96%,96%,87% (inactive),106%,89%,84%,105%,114%,103%,102%,86%,92%,84%,77%,94%,98%,97%,92%
O=C1NC(=O)/C(=C\c2ccc3nccnc3c2)S1,103%,78%,102%,81%,89% (inactive),88%,103%,88%,108%,96%,125%,97%,80%,62%,96%,93%,103%,94%,110%,93%
